Assay results from the supplement of paper PMC10849652.
The full data set covers some 7,900 targets. This sample favours those with a hit. About 0.6% of all pairs of compound and target were hits.

What follows are targets tested with C[C@H](Nc1ncnc2nc[nH]c12)c1cc2cccc(Cl)c2c(=O)n1-c1ccccc1 [duvelisib] (assay: log2 fold change, soluble protein after heating vs DMSO (PISA); higher = thermal stabilisation; K562 cells, 10 uM, 30 min; active = over 0.2 and 3.5 SD of the protein, either way, in both replicates (recomputed)).
Outline: (§1)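 Values are thermal stability changes relative to control samples and are taken from duplicates. They are stated as log2 fold changes. Before quantification by TMTpro 16plex LC-MS/MS with equalised channel sums, K562 cells at 2×10^6 cells/mL were treated with 10 μM compound for 30 min, heated in aliquots for 3 min across 48°C-58°C, pooled, extracted in PBS with 0.5% NP-40 at 4°C, and centrifuged at 21,000xg for 90 min to give the soluble supernatant.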

Sequence of UniProt Q502W6 (Q502W6 whole entry, looked up): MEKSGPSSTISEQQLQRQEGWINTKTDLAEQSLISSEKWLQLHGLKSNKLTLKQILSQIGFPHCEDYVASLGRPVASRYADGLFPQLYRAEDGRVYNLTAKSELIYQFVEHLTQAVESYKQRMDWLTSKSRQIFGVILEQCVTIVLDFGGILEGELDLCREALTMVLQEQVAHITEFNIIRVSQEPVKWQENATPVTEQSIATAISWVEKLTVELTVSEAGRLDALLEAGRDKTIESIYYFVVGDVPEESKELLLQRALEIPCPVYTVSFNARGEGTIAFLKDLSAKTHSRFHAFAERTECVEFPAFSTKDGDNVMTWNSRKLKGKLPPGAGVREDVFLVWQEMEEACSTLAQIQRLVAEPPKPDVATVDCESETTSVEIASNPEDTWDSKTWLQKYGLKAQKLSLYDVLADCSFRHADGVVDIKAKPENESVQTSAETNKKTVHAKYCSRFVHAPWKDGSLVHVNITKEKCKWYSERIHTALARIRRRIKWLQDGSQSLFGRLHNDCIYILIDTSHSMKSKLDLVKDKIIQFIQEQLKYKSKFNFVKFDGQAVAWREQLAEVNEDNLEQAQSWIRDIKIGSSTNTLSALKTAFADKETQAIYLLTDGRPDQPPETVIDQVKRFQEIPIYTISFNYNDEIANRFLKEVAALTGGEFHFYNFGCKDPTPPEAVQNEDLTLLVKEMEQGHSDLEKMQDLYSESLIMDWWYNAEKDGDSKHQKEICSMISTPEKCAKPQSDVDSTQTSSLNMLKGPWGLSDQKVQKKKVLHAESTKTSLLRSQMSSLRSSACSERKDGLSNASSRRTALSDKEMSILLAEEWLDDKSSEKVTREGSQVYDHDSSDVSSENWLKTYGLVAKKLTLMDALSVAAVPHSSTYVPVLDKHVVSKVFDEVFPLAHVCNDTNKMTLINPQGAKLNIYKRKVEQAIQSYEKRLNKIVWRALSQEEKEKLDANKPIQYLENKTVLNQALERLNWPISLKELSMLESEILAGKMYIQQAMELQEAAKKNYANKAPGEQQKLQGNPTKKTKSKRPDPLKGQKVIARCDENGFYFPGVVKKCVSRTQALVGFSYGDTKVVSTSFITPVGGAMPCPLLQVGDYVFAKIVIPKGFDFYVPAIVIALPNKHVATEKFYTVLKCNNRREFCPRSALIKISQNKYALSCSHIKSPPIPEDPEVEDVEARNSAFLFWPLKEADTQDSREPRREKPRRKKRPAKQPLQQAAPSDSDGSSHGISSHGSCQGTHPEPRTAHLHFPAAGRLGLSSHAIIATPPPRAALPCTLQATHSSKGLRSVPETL
Sequence of UniProt Q9BQB6 (Q9BQB6 whole entry, looked up): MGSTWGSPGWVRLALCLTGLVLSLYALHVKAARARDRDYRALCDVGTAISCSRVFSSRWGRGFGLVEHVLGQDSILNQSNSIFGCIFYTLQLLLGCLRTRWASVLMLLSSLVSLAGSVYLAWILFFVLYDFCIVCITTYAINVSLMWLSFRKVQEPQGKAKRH
Sequence of UniProt P98170 (P98170 whole entry, looked up): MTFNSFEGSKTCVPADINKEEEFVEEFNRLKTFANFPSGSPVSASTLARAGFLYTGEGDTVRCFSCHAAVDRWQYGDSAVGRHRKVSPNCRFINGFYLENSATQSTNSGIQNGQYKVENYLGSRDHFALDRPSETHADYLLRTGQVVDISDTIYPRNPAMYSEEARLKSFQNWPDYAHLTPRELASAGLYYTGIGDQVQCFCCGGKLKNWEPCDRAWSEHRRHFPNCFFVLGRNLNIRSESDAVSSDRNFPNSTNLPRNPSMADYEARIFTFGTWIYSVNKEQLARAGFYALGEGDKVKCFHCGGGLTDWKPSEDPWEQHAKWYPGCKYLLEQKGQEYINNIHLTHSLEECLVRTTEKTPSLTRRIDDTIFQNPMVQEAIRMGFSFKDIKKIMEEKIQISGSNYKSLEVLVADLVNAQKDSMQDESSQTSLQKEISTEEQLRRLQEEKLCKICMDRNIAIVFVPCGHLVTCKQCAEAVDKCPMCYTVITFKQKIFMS
Sequence of UniProt Q8N2K1 (Q8N2K1 whole entry, looked up): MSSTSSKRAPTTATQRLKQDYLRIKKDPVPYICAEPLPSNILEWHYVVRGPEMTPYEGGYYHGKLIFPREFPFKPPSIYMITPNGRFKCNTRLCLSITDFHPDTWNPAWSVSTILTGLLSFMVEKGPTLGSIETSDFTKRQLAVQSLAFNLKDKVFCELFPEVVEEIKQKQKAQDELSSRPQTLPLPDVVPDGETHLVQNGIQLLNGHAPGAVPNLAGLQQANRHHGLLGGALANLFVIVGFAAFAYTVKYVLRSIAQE
Sequence of UniProt Q86XT9 (Q86XT9 whole entry, looked up): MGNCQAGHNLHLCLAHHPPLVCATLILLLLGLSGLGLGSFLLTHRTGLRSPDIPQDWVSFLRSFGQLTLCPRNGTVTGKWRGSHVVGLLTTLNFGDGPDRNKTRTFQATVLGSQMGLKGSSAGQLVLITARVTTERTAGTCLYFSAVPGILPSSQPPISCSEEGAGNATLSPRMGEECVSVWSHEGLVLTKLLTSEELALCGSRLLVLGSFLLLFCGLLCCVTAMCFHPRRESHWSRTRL
Sequence of UniProt P36406 (P36406 whole entry, looked up): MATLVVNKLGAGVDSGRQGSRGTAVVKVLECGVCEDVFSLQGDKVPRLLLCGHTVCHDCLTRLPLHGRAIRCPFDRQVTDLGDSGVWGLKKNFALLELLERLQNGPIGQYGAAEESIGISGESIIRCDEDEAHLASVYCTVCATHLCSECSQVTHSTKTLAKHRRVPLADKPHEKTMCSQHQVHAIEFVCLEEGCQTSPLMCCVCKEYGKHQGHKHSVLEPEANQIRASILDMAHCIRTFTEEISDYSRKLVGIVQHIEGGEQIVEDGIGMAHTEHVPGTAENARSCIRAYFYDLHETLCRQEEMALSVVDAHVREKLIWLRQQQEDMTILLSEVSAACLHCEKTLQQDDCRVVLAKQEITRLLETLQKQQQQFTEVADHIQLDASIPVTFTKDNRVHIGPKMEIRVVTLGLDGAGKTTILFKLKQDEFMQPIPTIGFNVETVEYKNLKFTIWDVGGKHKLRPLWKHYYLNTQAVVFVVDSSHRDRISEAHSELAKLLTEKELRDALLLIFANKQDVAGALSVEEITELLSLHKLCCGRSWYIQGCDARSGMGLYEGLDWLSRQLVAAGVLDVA
Sequence of UniProt O95857 (O95857 whole entry, looked up): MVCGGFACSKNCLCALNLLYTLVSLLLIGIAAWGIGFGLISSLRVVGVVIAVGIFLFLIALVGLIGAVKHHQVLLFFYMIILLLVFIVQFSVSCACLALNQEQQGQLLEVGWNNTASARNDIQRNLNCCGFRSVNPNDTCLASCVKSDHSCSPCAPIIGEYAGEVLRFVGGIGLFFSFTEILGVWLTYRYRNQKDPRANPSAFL
Sequence of UniProt Q9HCN3 (Q9HCN3 whole entry, looked up): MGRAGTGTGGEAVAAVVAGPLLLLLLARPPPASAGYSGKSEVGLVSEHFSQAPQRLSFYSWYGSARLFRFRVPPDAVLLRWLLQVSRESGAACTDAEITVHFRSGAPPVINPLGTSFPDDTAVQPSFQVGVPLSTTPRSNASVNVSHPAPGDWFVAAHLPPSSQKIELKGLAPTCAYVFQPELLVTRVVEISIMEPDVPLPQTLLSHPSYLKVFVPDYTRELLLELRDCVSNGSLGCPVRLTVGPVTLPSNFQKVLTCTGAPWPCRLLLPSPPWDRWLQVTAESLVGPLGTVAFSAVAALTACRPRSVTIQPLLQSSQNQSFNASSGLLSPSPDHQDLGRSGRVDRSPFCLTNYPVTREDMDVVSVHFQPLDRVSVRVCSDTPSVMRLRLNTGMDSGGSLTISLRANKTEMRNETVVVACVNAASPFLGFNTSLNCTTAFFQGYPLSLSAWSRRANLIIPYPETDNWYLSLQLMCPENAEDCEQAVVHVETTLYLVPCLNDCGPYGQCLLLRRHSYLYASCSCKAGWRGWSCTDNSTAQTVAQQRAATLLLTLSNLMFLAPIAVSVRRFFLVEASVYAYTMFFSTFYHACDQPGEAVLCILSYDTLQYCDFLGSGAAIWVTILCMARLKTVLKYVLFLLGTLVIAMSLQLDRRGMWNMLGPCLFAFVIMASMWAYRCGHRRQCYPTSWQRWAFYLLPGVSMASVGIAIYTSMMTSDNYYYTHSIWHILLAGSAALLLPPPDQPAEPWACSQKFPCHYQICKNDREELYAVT
Sequence of UniProt A6NIH7 (A6NIH7 whole entry, looked up): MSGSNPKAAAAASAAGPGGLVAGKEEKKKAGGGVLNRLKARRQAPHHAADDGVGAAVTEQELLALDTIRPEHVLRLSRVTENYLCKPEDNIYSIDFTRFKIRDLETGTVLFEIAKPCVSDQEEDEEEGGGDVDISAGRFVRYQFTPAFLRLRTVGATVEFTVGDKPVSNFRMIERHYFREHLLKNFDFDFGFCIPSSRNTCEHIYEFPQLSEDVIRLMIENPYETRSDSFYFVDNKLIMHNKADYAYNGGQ
Sequence of UniProt P51668 (P51668 whole entry, looked up): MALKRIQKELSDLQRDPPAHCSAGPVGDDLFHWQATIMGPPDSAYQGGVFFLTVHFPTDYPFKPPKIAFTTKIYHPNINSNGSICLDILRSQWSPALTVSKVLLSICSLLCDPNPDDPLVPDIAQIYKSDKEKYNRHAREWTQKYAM
Sequence of UniProt Q9Y5Z9 (Q9Y5Z9 whole entry, looked up): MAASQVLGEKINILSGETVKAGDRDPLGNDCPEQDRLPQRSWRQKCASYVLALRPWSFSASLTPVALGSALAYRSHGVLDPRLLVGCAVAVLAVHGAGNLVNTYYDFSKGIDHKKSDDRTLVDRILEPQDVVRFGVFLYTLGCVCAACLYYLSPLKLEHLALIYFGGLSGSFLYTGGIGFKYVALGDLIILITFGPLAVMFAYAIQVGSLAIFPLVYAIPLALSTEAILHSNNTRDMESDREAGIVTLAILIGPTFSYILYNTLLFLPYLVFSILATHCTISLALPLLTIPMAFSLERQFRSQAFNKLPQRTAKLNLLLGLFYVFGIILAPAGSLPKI
Sequence of UniProt Q9NX01 (Q9NX01 whole entry, looked up): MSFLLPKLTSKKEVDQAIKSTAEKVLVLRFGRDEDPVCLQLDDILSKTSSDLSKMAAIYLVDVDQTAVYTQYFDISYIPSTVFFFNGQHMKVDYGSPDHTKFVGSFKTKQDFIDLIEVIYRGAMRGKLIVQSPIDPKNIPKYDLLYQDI

log2 fold change, inactive:
TMEM268 isoform 3 (UniProt Q5VZI3) 0.371, VKORC1 (UniProt Q9BQB6) 0.153, UNC119B (UniProt A6NIH7) 0.178, UBE2D1 (UniProt P51668) 0.054, U2AF1L5 (UniProt P0DN76) -0.014, TMEM104 (UniProt Q8NE00) 0.129, VDAC1 (UniProt C9JI87) 0.09, TXNRD1 isoform 7 (UniProt Q16881) -0.049, TMEM8A (UniProt Q9HCN3) 0.394, UBE2J2 isoform 3 (UniProt Q8N2K1) 0.101, TVP23C (UniProt Q96ET8) -0.065, VPS72 isoform 2 (UniProt Q15906) -0.021, WDR75 (UniProt Q8IWA0) -0.082, UBXN8 (UniProt O00124) 0.234, TXNL4B (UniProt Q9NX01) 0.083, TSPAN13 (UniProt O95857) 0.045, UBIAD1 (UniProt Q9Y5Z9) 0.021, UFM1 isoform 2 (UniProt P61960) -0.004, TRIM44 (UniProt Q96DX7) 0.063, XAB2 (UniProt Q9HCS7) -0.146, TUBA4A (UniProt C9JJQ8) 0.19, WARS1 (UniProt G3V227) -0.011, VWA3B isoform 6 (UniProt Q502W6) 0.337, TRIM23 (UniProt P36406) 0.008, XIAP (UniProt P98170) 0.068, TMEM219 (UniProt Q86XT9) -0.163, TRIM5 (UniProt Q9C035) -0.109, ULBP1 (UniProt Q9BZM6) -0.024

These targets were tested with Cc1cc(Nc2cc(CN3CCOCC3)c3nc(C)c(Cc4ccc(Cl)cc4F)n3n2)n[nH]1 [gandotinib] in the same assay as above.
Outline: as §1

log2 fold change, inactive:
TOM1 (UniProt O60784) -0.018, TMEM268 isoform 3 (UniProt Q5VZI3) 0.124, VKORC1 (UniProt Q9BQB6) -0.116, UNC119B (UniProt A6NIH7) 0.034, WDR4 isoform 3 (UniProt P57081) -0.247, UBE2D1 (UniProt P51668) 0.047, TMEM104 (UniProt Q8NE00) -0.087, UBAP2L (UniProt F8W726) -0.072, TXNRD1 isoform 7 (UniProt Q16881) 0.125, TMEM8A (UniProt Q9HCN3) 0.014, UBE2J2 isoform 3 (UniProt Q8N2K1) 0.028, TVP23C (UniProt Q96ET8) -0.016, UBXN8 (UniProt O00124) 0.026, WARS1 (UniProt G3V277) -0.218, TXNL4B (UniProt Q9NX01) -0.024, TSPAN13 (UniProt O95857) -0.05, UBIAD1 (UniProt Q9Y5Z9) 0.069, UFM1 isoform 2 (UniProt P61960) -0.066, TRIM44 (UniProt Q96DX7) 0.045, VWA3B isoform 6 (UniProt Q502W6) -0.08, TRIM23 (UniProt P36406) 0.128, XIAP (UniProt P98170) 0.061, TMEM219 (UniProt Q86XT9) 0.034

What follows are targets tested with Cc1cc(Nc2cc(N3CCN(C)CC3)nc(Sc3ccc(NC(=O)C4CC4)cc3)n2)n[nH]1 [tozasertib] in the same assay as above.
Outline: as §1

log2 fold change, inactive:
TOM1 (UniProt O60784) 0.044, TMEM268 isoform 3 (UniProt Q5VZI3) -0.073, VKORC1 (UniProt Q9BQB6) -0.027, TTC26 -0.11, UNC119B (UniProt A6NIH7) -0.019, UBE2D1 (UniProt P51668) -0.048, U2AF1L5 (UniProt P0DN76) -0.025, UBAP2L (UniProt F8W726) -0.003, TMEM8A (UniProt Q9HCN3) -0.026, UBE2J2 isoform 3 (UniProt Q8N2K1) -0.094, TVP23C (UniProt Q96ET8) -0.028, VPS72 isoform 2 (UniProt Q15906) 0.007, WDR75 (UniProt Q8IWA0) -0.2, UBXN8 (UniProt O00124) -0.077, WARS1 (UniProt G3V277) -0.206, TXNL4B (UniProt Q9NX01) 0.07, TSPAN13 (UniProt O95857) -0.06, UBIAD1 (UniProt Q9Y5Z9) -0.019, UFM1 isoform 2 (UniProt P61960) -0.042, TRIM44 (UniProt Q96DX7) 0.022, UTP20 (UniProt O75691) 0.021, TUBA4A (UniProt C9JJQ8) 0.001, WARS1 (UniProt G3V227) -0.016, VWA3B isoform 6 (UniProt Q502W6) 0.028, TRIM23 (UniProt P36406) -0.135, XIAP (UniProt P98170) -0.01, TMEM219 (UniProt Q86XT9) -0.055, TRIM5 (UniProt Q9C035) -0.096, ULBP1 (UniProt Q9BZM6) 0.044
